# TEAD-YAP inh: TEAD-YAP interaction inhibition | HEK-TIYL cells, TEAD-Gal4/YAP UAS-luciferase luminescence | inhibition, % at 9.12 µM | hit rate 1.4% among 640,000; in the data active means inhibition above about 32%;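 further: 0% = median of test compound wells and 100% = reference inhibitor wells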
# GPR151 activ: activates the human receptor GPR151; Q8TDV0; PathHunter beta-arrestin GPR151 cells, luminescence; activation, % at 11.2 µM; hit rate 1% among 650,000; in the data active means activation above about 4.9%;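 further: 0% = median of compound wells and 100% = cells with positive control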
# FBW7 activator: human FBW7 E3 ligase activation, primary screen; Q969H0; normalized activity (activation), % at 26.1 µM; hit rate 0.13% among 650,000; AlphaScreen FBW7–phospho-cyclin E peptide binding, activator screen; in the data active means normalized activity above about 1.9%;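 further: purified mutant Fbw7 with reduced substrate affinity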
# Target sequence (Q969H0 whole entry, looked up): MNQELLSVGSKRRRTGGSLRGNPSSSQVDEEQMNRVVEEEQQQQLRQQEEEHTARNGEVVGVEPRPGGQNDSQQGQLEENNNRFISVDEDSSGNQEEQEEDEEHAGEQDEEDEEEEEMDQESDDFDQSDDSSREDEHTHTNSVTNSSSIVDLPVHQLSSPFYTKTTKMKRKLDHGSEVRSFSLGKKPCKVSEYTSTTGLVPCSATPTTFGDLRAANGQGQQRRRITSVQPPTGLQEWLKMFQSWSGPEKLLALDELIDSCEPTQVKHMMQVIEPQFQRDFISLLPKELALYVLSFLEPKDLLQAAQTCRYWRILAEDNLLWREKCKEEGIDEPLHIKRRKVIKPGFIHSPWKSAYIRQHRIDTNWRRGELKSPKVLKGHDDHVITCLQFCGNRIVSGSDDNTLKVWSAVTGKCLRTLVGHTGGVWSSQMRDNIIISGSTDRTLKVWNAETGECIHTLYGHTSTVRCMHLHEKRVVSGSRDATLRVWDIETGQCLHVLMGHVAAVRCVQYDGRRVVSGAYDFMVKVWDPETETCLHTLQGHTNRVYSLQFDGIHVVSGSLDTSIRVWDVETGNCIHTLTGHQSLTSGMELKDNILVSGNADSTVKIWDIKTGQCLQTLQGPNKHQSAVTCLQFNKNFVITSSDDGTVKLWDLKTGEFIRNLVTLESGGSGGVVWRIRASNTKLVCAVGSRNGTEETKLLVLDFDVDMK
# MITF primary: inhibitors of human MITF; O75030; AlphaScreen MITF homodimerization, bead proximity signal; inhibition, % at 2.6 µM; hit rate 0.91% among 650,000; AID 1259374; in the data active means inhibition above about 50%;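 further: 0% = vehicle wells with protein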
# GPR151 confirm: human GPR151 activation, confirmation screen; shares compounds with GPR151 activ; GPR151 PathHunter beta-arrestin cells, luminescence, 90 min; % of EA-reagent control over plate median; activation, % at 11.2 µM; 6,700 tested, under 10 active; AID 1508609;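 active means mean percent activation across replicates above the confirmation screen cutoff of 4.91%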
# GPR119 counter: GPR119 activation, counter-screen for GPR151 activators. shares compounds with GPR151 activ. GPR119 PathHunter beta-arrestin cells, luminescence, 90 min; 0 = compound-well median, 100 = enzyme-acceptor control. activation, % at 11.2 µM. hit rate 0.3% among 6,700. AID 1508611;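 active means mean percent activation in the counterscreen above 29.09%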;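 further: counterscreen on off-target GPR119 to flag nonselective hits from the GPR151 activator screen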
# * hit, by the source's call; . = no result shown. Shown are actives, neighbours in structure and some others; about 3.4% of the full set was active somewhere.
SMILES,TEAD-YAP inh,GPR151 activ,FBW7 activator,MITF primary,GPR151 confirm,GPR119 counter
O=C(CSc1nc2ccccc2o1)Nc1ccccc1C(F)(F)F,-17,5.2*,0,10,2,5
COc1ccc(NC(=O)COc2ccc3c(=O)c(-c4ccc(F)cc4)coc3c2)cc1,-5,5.4*,0,-6,1,2
COCCOC(=O)C1=C(C)Nc2ncnn2C1c1cccc(OC)c1 (stereo unspecified),12,5.8*,0,4,0,-6
O=c1c2sc3ccc([N+](=O)[O-])cc3c2[nH]c(=S)n1Cc1ccccn1,2,8.8*,0,6,-1,-8
O=c1cc(CN2CCN(c3cccc(Cl)c3)CC2)occ1OCc1ccccc1,3,6.8*,0,-1,0,-4
Cc1ccc2c(CSc3n[nH]c(N)n3)cc(=O)oc2c1C,-22,11*,0,-2,0,9
O=C(Cc1cn(-c2ccc(Cl)nn2)c2ccccc12)NCCOc1ccccc1,2,6.9*,0,5,0,-2
CCOc1cc(-c2nc3sc4c(c3c(=O)[nH]2)CCCC4)ccc1OCc1ccccc1F,-7,5.5*,0,-1,1,-8
Cc1ccc(-c2c(NCCc3ccc(Cl)cc3)c(=O)c2=O)cc1,-7,-2,0,-2,.,.
COc1ccc(CCNC(=O)c2csc(Nc3ccc(C(F)(F)F)cc3)n2)cc1,-11,6.2*,0,10,0,2
COC(=O)c1ccc(CSc2nnc(-c3c[nH]c4ccccc34)o2)cc1,0,0,0,-1,.,.
C=CCc1ccc(OCCCNC(C)CC)c(OC)c1 (stereo unspecified),12,1,0,13,.,.
COc1cccc(CN(CCN(C)C)C(=O)c2cn3cc(-c4ccncc4)ccc3n2)c1,-11,0,0,2,.,.
CCN(CCCN1C(=O)C2C(C(=O)Nc3ccc(C)c(Cl)c3)C3C=CC2(O3)C1C(=O)NC1CCCCC1)Cc1ccccc1 (stereo unspecified),12,0,1,7,.,.
CCOC(=O)c1c(NC(=O)CSc2nnc(CNC(=O)c3cc(OC)cc(OC)c3)n2Cc2ccccc2)sc2c1CCCC2,-4,5.0*,0,-9,0,-8
CCC(CO)Nc1ccc2ncc(-c3ccc(OC)cc3)n2n1 (stereo unspecified),16,0,1,16,.,.
O=C1CS/C(=N\N=C\c2ccc(O)cc2)N1,-2,7.4*,0,9,0,-6
N#CC1=C(N)OC2=C(C(=O)CC(c3ccccc3)C2)C1c1ccc([N+](=O)[O-])s1 (stereo unspecified),8,1,0,9,.,.
CC1=C(C(=O)Nc2cccc(C)n2)C(c2ccc(C)cc2)C2=C(CC(C)(C)CC2=O)N1 (stereo unspecified),4,6.9*,0,16,1,9
C/C(=C\c1ccco1)CN1CCc2nnc(CNC(=O)CCc3cccnc3)n2CC1,-1,-2,0,18,.,.
CC(C)c1ccc(N2C(=O)NC(=O)/C(=C/c3ccccc3O)C2=O)cc1,10,12*,0,14,0,-1
COc1cc(C#N)c(NC(=S)N2CCCC2)cc1OC,-1,5.4*,0,7,-1,-3
COc1ccc(S(=O)(=O)Nc2cccc3c([N+](=O)[O-])cccc23)cc1OC,-20,6.0*,0,-7,0,7
COc1ccccc1NC(C(N)=O)c1ccc(Br)cc1 (stereo unspecified),5,1,0,24,.,.
COc1ccc(-c2noc(CC(=O)Nc3cc(C)on3)n2)cc1,2,0,0,9,.,.
SMILES,TEAD-YAP inh,GPR151 activ,FBW7 activator,MITF primary,GPR151 confirm,GPR119 counter
COc1ccc(CN2CCN(Cc3ccc(C(F)(F)F)cc3)CC2)cc1OC,14,-2,0,24,.,.
O=C1N=C(N2CCCC2C(=O)O)S/C1=C\c1ccco1 (stereo unspecified),7,11*,0,4,-2,-5
O=C(Nc1cccnc1)c1cnn2cc(Br)cnc12,-12,3,0,-10,.,.
CC1CCCN(c2ccc(C(N)=O)cc2[N+](=O)[O-])C1 (stereo unspecified),8,1,0,5,.,.
CC(C)C(=O)OCCN1C(=O)c2cccc3c(N4CCCCC4)ccc(c23)C1=O,-3,2,0,-2,.,.
O=[N+]([O-])c1ccc(N/N=C/c2ccncc2)c(S(=O)(=O)N2CCCCCC2)c1,-5,2,0,-21,.,.
